Source: PubChem BioAssay AID492972 (The Scripps Research Institute Molecular Screening Center, 2010)
Among all 340,000 compounds or so, about 930 (0.27%) were called active.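 The calls were made as follows: active = inhibition above the screen-wide average of all tested compounds plus 3 SD (cut at about 25% in these data); inactive = the rest.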 The list comes from a sample in which actives are over-represented; it also holds similar structures and randomly drawn compounds.

Target: Platelet-activating factor acetylhydrolase IB subunit alpha1 (Homo sapiens) (UniProt Q15102)
Sequence (Q15102 whole entry, looked up): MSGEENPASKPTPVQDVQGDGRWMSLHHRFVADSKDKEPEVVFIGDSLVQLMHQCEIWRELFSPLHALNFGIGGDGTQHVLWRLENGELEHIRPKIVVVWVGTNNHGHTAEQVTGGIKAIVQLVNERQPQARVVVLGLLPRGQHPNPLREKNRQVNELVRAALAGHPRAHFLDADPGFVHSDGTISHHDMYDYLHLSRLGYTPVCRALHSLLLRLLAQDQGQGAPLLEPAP
Assay: PAFAH1B3 enzyme inhibitors, primary screen, biochemical, fluorescence polarization, human (AID 492972);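 also: 0% = enzyme with DMSO only and 100% = wells lacking PAFAH1B3 protein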
Conditions: recombinant PAFAH1B3, FP-rhodamine probe, at 3.39 µM, active compounds read high

inhibition, active:
Cc1c(-c2nn(C)c(=O)c3ccccc23)oc2ccc(F)cc2c1=O 37.7%
CCCN(CCC)C(=O)C1c2ccccc2Oc2ccccc21 27.8%
O=C(OCC(=O)N1CCN(c2ccccc2)CC1)c1ccc([N+](=O)[O-])s1 53.8%
Nc1ccc2nc3c(=O)[nH]c(=S)[nH]c3nc2c1 48.8%
O=C(NC1=CC(=O)c2ccccc2C1=O)c1ccccc1 28.6%
O=C1Nc2c(Br)cc(Br)cc2C1(O)N1CCOCC1 (stereo unspecified) 38%
CC(C)CC[n+]1ccn(C2=C([O-])c3ccccc3C(=O)/C2=N\S(=O)(=O)c2ccccc2)c1 34.1%
CCCC1OC23CCCCC2C(C#N)(C#N)C1(C#N)C(=N)O3 (stereo unspecified) 27.8%
O=C(Nc1ccc(OC(F)(F)F)cc1)c1ccc2c(c1)no[n+]2[O-] 51.2%
CC(=O)N(C1=C(Cl)C(=O)c2ccccc2C1=O)c1ccc(C(=O)O)cc1 39%
Oc1cccc(/C=N/Nc2ccc(Cl)nn2)c1O 55.2%
O=C1CSC(=S)N1/N=C/c1ccc(O)c([N+](=O)[O-])c1 31.7%
COCCNC(=O)Nc1ccc2nc(-c3ccco3)c(-c3ccco3)nc2c1 26.5%
COC(=O)C1=C(C)NC2=C(C(=O)c3ccccc32)C1c1ccc(-c2ccc(C(=O)O)cc2)o1 (stereo unspecified) 46.5%

inhibition, inactive:
CCOC(=O)c1ccc(-c2ccc(C(=O)Nc3cccnc3)o2)cc1 -6.74%
CCOC(=O)C1=C(CN2CCc3ccccc32)NC(=O)NC1c1cc(C)ccc1C (stereo unspecified) 0.4%
COc1ccc(C(=O)OCC(=O)c2ccc(C)c(S(=O)(=O)N3CCOCC3)c2)cc1OC 14%
Cc1ccc(C)c2[nH]c(=O)c(CCNC(=O)CC(C)C)cc12 13.2%
O=Cc1cn(-c2ccccc2)nc1-c1ccccn1 0.88%
COC(=O)C1=C(C)N(C)C(=O)NC1c1ccc([N+](=O)[O-])o1 (stereo unspecified) 0.98%
OCCNc1nc2ccccc2n1-c1ncnc2sc3c(c12)CCC3 10.6%
CC(=O)Nc1ccccc1OC(C)C(=O)N1CCC(C)CC1 (stereo unspecified) 1.25%
CCOC(=O)CCCNC(=O)COC(=O)c1cc(Br)c(Br)s1 -2.8%
O=C(Oc1cccc(N2C(=O)C3C4c5ccccc5C(c5ccccc54)C3C2=O)c1)c1ccco1 (stereo unspecified) 12.6%
COc1cccc(C2CC(c3ccccc3)=NN2S(=O)(=O)c2ccccc2)c1OC (stereo unspecified) 0.58%
Cc1ccc(CNS(=O)(=O)c2ccc3c(c2)N(C)CCO3)cc1 8.72%
COC(=O)C1=C(C)NC(=O)/C1=C/c1ccc(CNS(=O)(=O)c2ccc(C)cc2)o1 10.7%
CC(C)(C)OC(=O)N1CCC(C(=O)Nc2cccc(C(=O)NCCc3ccccc3)c2)CC1 -4.3%
O=[N+]([O-])c1ccc(N(CCO)Cc2ccccc2)c([N+](=O)[O-])c1 4.36%
Cc1nc(NC(CC(C)C)C(=O)O)c2nc(C)oc2n1 (stereo unspecified) 7.36%
Cn1cccc1/C=N/NC(=O)c1ccc(OC(F)(F)C(F)F)cc1 4.01%
Cn1ncc2c(N3CCCCC3)nc(NCCCO)nc21 8.53%
O=C(Nc1ccc2ccccc2c1)Nc1ccc2snnc2c1 -10.5%
Cc1cc(NC(=O)CCC(=O)N(CC(=O)NCC2CCCO2)c2ccccc2)no1 (stereo unspecified) -3.62%
CCn1ncc(C2=NOC(C(=O)Nc3ccccc3C(=O)OC)C2)c1C (stereo unspecified) 9.12%
N#CCC(=O)N/N=C/c1cn(Cc2ccc3ccccc3c2)c2ccccc12 -0.94%
O=C(O)c1ccc(Cn2cnc3c(=S)nc[nH]c32)cc1 -3%
CCOC(=O)[C@H]1[C@H]2COc3ccc(Br)cc3[C@@H]2N2C(=O)CN(C)C(=O)[C@@]12C 2.41%
COc1ccc(S(=O)(=O)/N=C2\C=C(NS(=O)(=O)c3ccccc3)C(=O)c3ccccc32)cc1 -2.66%
CCC(C)C(NC(=O)C1CCC(=O)N1C(=O)OCc1ccccc1)C(=O)NC(C(=O)N1CCCC1C(N)=O)C(C)CC (stereo unspecified) -7.74%
Cc1c(C(=O)O)nnn1-c1nonc1N 3.33%
COc1ccccc1N1CCN(c2nc(C)cc(=O)[nH]2)CC1 9.92%
N#Cc1ccc(S(=O)(=O)NCC(=O)OCC(=O)NCCc2ccccc2)cc1 -8.29%
COc1cc(NC(=O)COC(=O)c2ccc([N+](=O)[O-])s2)cc(OC)c1OC 23.3%
CN1/C(=c2/s/c(=C3/C(=O)N(c4ccccc4)NC3=Nc3ccccc3)n(C)c2=O)C(C)(C)c2ccccc21 6.84%
Cc1cc(C(=O)N/N=C/c2ccc(O)c([N+](=O)[O-])c2)c(C)n1-c1ccc(F)cc1 9.16%
O=C(Nc1ccccc1Cl)N1CCN(c2ccc3nncn3n2)CC1 2.34%
CN(C)CCCCCN(C)Cc1cc2ccccc2o1 3.58%
CCCCN=C1C([N+](=O)[O-])=CC=C2C1=NC1(CCCCC1)N2O 7.2%
O=C1c2cccc(OCC(=O)N3N=C(c4cccs4)CC3c3ccc(F)cc3)c2CCN1Cc1ccccc1 (stereo unspecified) 3.19%
CCN(CC)S(=O)(=O)N1CCC(C(=O)NC(C)CCc2ccccc2)CC1 (stereo unspecified) 9.79%
CCOC(=O)CNC(=O)CSc1ncccc1-c1nc2ccccc2[nH]1 -4.22%
CCCS(=O)(=O)N1CCCC(C(=O)NCCN2CCCCC2C)C1 (stereo unspecified) -3.97%
Cc1cc2cc3c(N)[nH]nc3nc2cc1C 5.34%
COC(=O)c1ccccc1NC(=O)CSc1n[nH]c(-c2ccncc2)n1 -3.63%
CCOC(=O)CC(NC(=O)C1c2ccccc2Oc2ccccc21)c1ccc(C)cc1 (stereo unspecified) 6.13%
CN(CC(=O)Nc1ccc(Cl)cc1)C(=O)CNC(=O)c1ccc2ccccc2c1 5.2%
CCC(=O)NCc1cc(-c2nn(C)c(=O)c3ccccc23)ccc1OC -3.52%
Cc1ccc(F)cc1NC(=O)Cc1nn(C)c(=O)c2ccccc12 -8.34%
CCN1CCc2nc(NC(=O)c3cc(F)c(F)cc3Cl)sc2C1 1.2%
O=C(Nc1nc(-c2ccco2)c(-c2ccco2)s1)c1ccco1 15.7%
CCOC(=O)c1[nH]c2ccccc2c1N=C(C)N(CC)CC 9.46%
CCC(C)NC(=O)CN(C1CCCCC1)S(C)(=O)=O (stereo unspecified) -2.01%
O=C(CN1C(=O)NC2(CCCCCC2)C1=O)Nc1ccc([N+](=O)[O-])cc1 7%
Cc1c2cnn(CC(=O)NCc3ccccn3)c(=O)c2c(C)n1Cc1ccc(Cl)cc1 0.23%
CC(C)c1ccc(-c2nn[nH]n2)cc1 5.47%
COC(=O)Cc1ccc(N(Cc2ccccc2F)S(=O)(=O)c2ccc(Br)cc2)cc1 8.61%
O=C(Nc1cccn(Cc2ccccc2Cl)c1=O)NC1CCCCC1 -6.16%
CC(=O)c1c(C)[nH]c(C(=O)N2CCN(S(=O)(=O)c3ccc(F)c(F)c3)CC2)c1C 0.06%
COc1ccc(N2CCN(C3CCCCC3NS(=O)(=O)c3ccccc3)CC2)cc1 (stereo unspecified) 7.46%
COc1cc(OC)cc(-c2c(C#Cc3ccsc3)c3cc(-c4ccc(SC)cc4)ccc3n2C)c1 11.8%
CCOc1ccc(S(=O)(=O)n2ccnc2)c2ccccc12 4.28%
O=C(COc1ccc(S(=O)(=O)NCc2ccccc2)cc1)N1CCOCC1 -1.1%
CN(CC(=O)NCc1ccc2c(c1)OCO2)CC(=O)Nc1ccc(F)c(F)c1F 7.36%
COc1ccccc1C(C)NC(=O)Cc1ccsc1 (stereo unspecified) 4.64%
CN1CCN(/N=C2/C(=O)Nc3ccc([N+](=O)[O-])cc32)CC1 1.85%
CCCCCNC(=O)C1c2ccccc2Oc2ccccc21 -4.51%
COC(=O)C1=C[C@@H](C(=O)OC)[C@@H]2C3=C(C(=O)[C@]2(C)NC(=O)c2ccccc2)[C@H](C)n2c(=O)n(C)c(=O)n2[C@@H]3C1 4.02%
CCOC(=O)C1=C(C)c2ccccc2OC1(C)C(=O)OCC (stereo unspecified) 2.09%
COc1cccc(/C=C/C(=O)OCC(=O)N2CCN(c3ccccc3)CC2)c1 -3.05%
Cc1ccc(S(=O)(=O)N2CCN(C(=O)Cc3sc(C)nc3-c3ccc(F)cc3)CC2)c(C)c1 4.17%
Cc1ccc(C)c(S(=O)(=O)N2CCN(C(=O)Nc3ccccc3)CC2)c1 3.11%
COc1ccc(C(=O)C(C)OC(=O)c2cccc(S(=O)(=O)Nc3c(C)n(C)n(-c4ccccc4)c3=O)c2)cc1 (stereo unspecified) 10%
COCCNC(=O)c1snc2ccc(Cl)cc12 8.07%
Clc1cc(NC2CCCCC2)ncn1 6.06%
CCN(CC(=O)Nc1c(F)cccc1F)C(=O)c1cnc(C)cn1 -0.64%
CC(C)c1ccc(S(=O)(=O)N2CCN(C(=O)CN3C(=O)NC(C)(c4ccccc4)C3=O)CC2)cc1 (stereo unspecified) 5.24%
CC1CCCC(NC(=O)COC(=O)[C@@H]2CC(O)CN2S(=O)(=O)c2ccc3c(c2)OCCO3)C1C (stereo partly specified) -2.21%
CCC(C)N1C(=S)SC(C)(C)C1N(O)C(=O)NC1CCCCC1 (stereo unspecified) 3.27%
CC1CCN(CCCn2c(SCC(=O)NC3CCCC3)nc3ccccc3c2=O)CC1 6.29%
COc1cccc(N(CC(=O)NCCSc2ccccn2)S(C)(=O)=O)c1 12.7%
